This is part of a sample that, as a whole, favours compounds with a hit. Of some 79,000 tested, about 15% had one in any assay. The source made the active and inactive calls. Cut-off read from the data, not from the text of the source: active = growth inhibition above about 70%; inactive = the rest.
Experiments:
[1] = NCI Yeast Anticancer Drug Screen. Data for the rad52 strain (AID 147);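 note: 0% = growth of vehicle-treated control cultures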; conditions: S. cerevisiae rad52 mutant growth inhibition, stronger effect = higher value
Procedure, shortened: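 Yeast strain carrying a DNA damage repair alteration was exposed to test compounds. Growth inhibition was measured relative to vehicle-treated controls.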

[2] = NCI Yeast Anticancer Drug Screen. Data for the wt1 strain (AID 149);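 note: 0% = growth of vehicle-treated wt1 cultures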; conditions: S. cerevisiae wt1 strain (SPY 50644) growth inhibition, stronger effect = higher value
Procedure, shortened: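 wt1 strain grown with compound or vehicle; inhibition taken from the growth difference.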

[3] = NCI Yeast Anticancer Drug Screen. Data for the rad50EPP+ strain (AID 151);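 note: 0% = growth of vehicle-treated control cultures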; conditions: S. cerevisiae rad50 mutant strain, stronger effect = higher value
Procedure, shortened: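 Yeast strain carrying rad50 alteration (rad50EPP+) exposed to compounds; growth inhibition measured relative to vehicle-treated controls.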

[4] = NCI Yeast Anticancer Drug Screen. Data for the mgt1 strain (AID 153); conditions: S. cerevisiae mgt1 mutant growth inhibition, stronger effect = higher value
Procedure, shortened: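 Yeast mgt1 strain (DNA repair/cell-cycle alteration panel) exposed to compounds; growth inhibition measured relative to vehicle-treated controls.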

[5] = NCI Yeast Anticancer Drug Screen. Data for the rad50 strain (AID 155);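 note: 0% = growth of vehicle-only cultures of the same strain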; conditions: S. cerevisiae rad50 strain growth inhibition, stronger effect = higher value
Procedure, shortened: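 DNA repair mutant yeast, compound exposure, growth read-out; inhibition is taken relative to vehicle.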

[6] = NCI Yeast Anticancer Drug Screen. Data for the mec2-1 strain (AID 157); conditions: S. cerevisiae mec2-1 strain, stronger effect = higher value
Procedure, shortened: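 mec2-1 yeast strain, carrying an alteration in DNA damage repair or cell cycle control, was exposed to compounds; growth inhibition was measured relative to vehicle-treated controls.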

[7] = NCI Yeast Anticancer Drug Screen. Data for the rad14 strain (AID 159);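 note: 0% = growth of vehicle-treated control cultures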; conditions: S. cerevisiae rad14 strain growth inhibition, stronger effect = higher value
Procedure, shortened: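 DNA repair-defective yeast, compound-exposed; % growth inhibition derived by comparison with vehicle-treated controls.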

[8] = NCI Yeast Anticancer Drug Screen. Data for the sgs1 mgt1 strain (AID 161);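 note: 0% = growth of cultures given vehicle only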; conditions: S. cerevisiae sgs1 mgt1 strain, stronger effect = higher value
Procedure, shortened: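 Percent growth inhibition was derived by comparing compound-exposed mutant yeast with vehicle-exposed cultures. The strain carries alterations in DNA damage repair.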

[9] = NCI Yeast Anticancer Drug Screen. Data for the CLN2oe strain (AID 163);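 note: 0% = growth of vehicle-only control cultures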; conditions: S. cerevisiae CLN2oe strain, stronger effect = higher value
Procedure, shortened: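 Yeast cells carrying a defined cell-cycle control alteration were exposed to test compounds. Growth inhibition was scored against vehicle-treated control cultures.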

[10] = NCI Yeast Anticancer Drug Screen. Data for the cln2 rad14 strain (AID 165);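 note: 0% = growth equal to vehicle treated cultures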; conditions: S. cerevisiae cln2 rad14 strain, stronger effect = higher value
Procedure, shortened: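 Yeast carrying cln2 and rad14 alterations (cell cycle control and DNA damage repair) were exposed to compounds. Growth inhibition was measured against vehicle-treated controls.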

[11] = NCI Yeast Anticancer Drug Screen. Data for the bub3 strain (AID 167); conditions: S. cerevisiae bub3 mutant strain, stronger effect = higher value
Procedure, shortened: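 In this screen, a yeast mutant lacking normal mitotic checkpoint function is challenged with compound. Relative growth versus vehicle gives the inhibition value.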

[12] = NCI Yeast Anticancer Drug Screen. Data for the wt2 strain (AID 169);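 note: 0% = growth of vehicle-treated yeast cultures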; conditions: S. cerevisiae wt2 strain growth inhibition, stronger effect = higher value
Procedure, shortened: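 Yeast cells were exposed to test compounds, and growth inhibition was measured relative to vehicle-treated controls.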

[13] = NCI Yeast Anticancer Drug Screen. Data for the sgs1 strain (AID 173);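 note: 0% = growth of vehicle-only control cultures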; conditions: S. cerevisiae sgs1 mutant, stronger effect = higher value
Procedure, shortened: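 Yeast mutant strains carrying defined defects in DNA damage repair or cell cycle control were exposed to test compounds. Growth inhibition was scored against vehicle-treated controls.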

[14] = NCI Yeast Anticancer Drug Screen. Data for the mlh1 rad18 strain (AID 175); conditions: S. cerevisiae mlh1 rad18 strain growth inhibition, stronger effect = higher value
Procedure, shortened: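 Growth inhibition of the yeast strain was measured after compound exposure and expressed relative to vehicle-treated controls. The strain carries defined defects in DNA damage repair.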

[15] = NCI Yeast Anticancer Drug Screen. Data for the rad18 strain (AID 177); conditions: S. cerevisiae rad18 mutant growth inhibition, stronger effect = higher value
Procedure, shortened: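 Yeast carrying a defined DNA damage repair alteration were exposed to compounds. Growth inhibition was expressed relative to vehicle-treated controls.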

[16] = NCI Yeast Anticancer Drug Screen. Data for the mlh1 strain (AID 171);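 note: 0% = growth of vehicle-treated control cultures of the same strain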; conditions: S. cerevisiae mlh1 strain growth inhibition, stronger effect = higher value
Procedure, shortened: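 Yeast carrying a defined genetic alteration in DNA damage repair or cell cycle control were exposed to test compounds. Growth inhibition was measured relative to vehicle-treated controls.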

[17] = at 5.0 µM (retest, dose inferred, filed as 0.5)
[18] = at 50.0 µM (retest, dose inferred, filed as 5.0)

Measured: growth inhibition

Nc1ccc2c(=S)c3ccccc3[nH]c2c1
inactive: [1]; at 1.2 µM 8% | [1]; at 3.7 µM 12% | [1]; at 11.0 µM 12% | [1]; at 33.0 µM 32% | [2]; at 1.2 µM 9% | [2]; at 3.7 µM 30% | [2]; at 11.0 µM 22% | [2]; at 33.0 µM 44% | [2]; at 100.0 µM 48% | [3]; at 1.2 µM 0% | [3]; at 3.7 µM 6% | [3]; at 11.0 µM 12% | [3]; at 33.0 µM 23% | [4]; at 1.2 µM -3% | [4]; at 3.7 µM 1% | [4]; at 11.0 µM 0% | [4]; at 33.0 µM 16% | [4]; at 100.0 µM 51% | [5]; at 1.2 µM 18% | [5]; at 3.7 µM 1% | [5]; [17] 15% | [5]; at 11.0 µM 8% | [5]; at 33.0 µM 22% | [5]; [18] 50% | [5]; at 50.0 µM 29.4% | [5]; at 100.0 µM 48% | [6]; at 1.2 µM 9% | [6]; at 3.7 µM -3% | [6]; [17] 14% | [6]; at 11.0 µM -3% | [6]; at 33.0 µM 26% | [6]; [18] 40% | [6]; at 50.0 µM 28.9% | [6]; at 100.0 µM 35% | [7]; at 1.2 µM 4% | [7]; at 3.7 µM 7% | [7]; at 11.0 µM 2% | [7]; at 33.0 µM 12% | [7]; at 100.0 µM 42% | [8]; [17] 29% | [9]; at 1.2 µM 16% | [9]; at 3.7 µM 4% | [9]; at 11.0 µM 13% | [9]; at 33.0 µM 19% | [9]; at 100.0 µM 51% | [10]; [17] 26% | [10]; [18] 62% | [10]; at 50.0 µM 28.3% | [11]; at 1.2 µM -19% | [11]; at 3.7 µM -16% | [11]; [17] 9% | [11]; at 11.0 µM -16% | [11]; at 33.0 µM -9% | [11]; at 50.0 µM 47.5% | [11]; at 100.0 µM 35% | [12]; at 1.2 µM -7% | [12]; at 3.7 µM -1% | [12]; at 11.0 µM 1% | [12]; at 33.0 µM 49% | [13]; at 1.2 µM 17% | [13]; at 3.7 µM 18% | [13]; at 11.0 µM 20% | [13]; at 33.0 µM 24% | [13]; at 100.0 µM 59% | [14]; [17] 6% | [14]; [18] 64% | [15]; at 1.2 µM 2% | [15]; at 3.7 µM -2% | [15]; at 11.0 µM -8% | [15]; at 33.0 µM 4% | [15]; at 100.0 µM 67%
active: [1]; at 100.0 µM 71% | [3]; at 100.0 µM 74% | [8]; [18] 83% | [8]; at 50.0 µM 80.5% | [11]; [18] 82% | [12]; at 100.0 µM 83%

Cc1cc(Cl)ccc1NC(=O)/C(Cl)=C1/Sc2ccccc2NC1=O
inactive: [1]; at 1.2 µM -3% | [1]; at 3.7 µM -3% | [1]; at 11.0 µM -2% | [1]; at 33.0 µM 0% | [1]; at 100.0 µM 27% | [2]; at 1.2 µM -1% | [2]; at 3.7 µM -3% | [2]; at 11.0 µM -4% | [2]; at 33.0 µM -41% | [2]; at 100.0 µM 3% | [3]; at 1.2 µM 1% | [3]; at 3.7 µM 4% | [3]; at 11.0 µM 7% | [3]; at 33.0 µM 8% | [3]; at 100.0 µM 2% | [4]; at 1.2 µM -2% | [4]; at 3.7 µM -1% | [4]; at 11.0 µM -3% | [4]; at 33.0 µM -5% | [4]; at 100.0 µM -2% | [5]; at 1.2 µM 2% | [5]; at 3.7 µM 24% | [5]; [17] 47% | [5]; at 11.0 µM 29% | [5]; at 33.0 µM 3% | [5]; at 100.0 µM 24% | [6]; at 1.2 µM -1% | [6]; at 3.7 µM -5% | [6]; [17] 24% | [6]; at 11.0 µM -6% | [6]; at 33.0 µM -5% | [6]; [18] 62% | [6]; at 50.0 µM 56.9% | [6]; at 100.0 µM 16% | [7]; at 1.2 µM 1% | [7]; at 3.7 µM 4% | [7]; at 11.0 µM 5% | [7]; at 33.0 µM 4% | [7]; at 100.0 µM 2% | [8]; [17] 36% | [8]; at 50.0 µM 68.5% | [9]; at 1.2 µM -8% | [9]; at 3.7 µM -1% | [9]; at 11.0 µM -6% | [9]; at 33.0 µM -7% | [9]; at 100.0 µM -14% | [10]; [17] 23% | [10]; [18] 57% | [10]; at 50.0 µM -5.3% | [11]; at 1.2 µM -2% | [11]; at 3.7 µM -2% | [11]; [17] 35% | [11]; at 11.0 µM -3% | [11]; at 33.0 µM -4% | [11]; at 50.0 µM 20.2% | [11]; at 100.0 µM 7% | [12]; at 1.2 µM -2% | [12]; at 3.7 µM 7% | [12]; at 11.0 µM -2% | [12]; at 33.0 µM -2% | [12]; at 100.0 µM 2% | [16]; at 1.2 µM -1% | [16]; at 3.7 µM -3% | [16]; at 11.0 µM -3% | [16]; at 33.0 µM -5% | [16]; at 100.0 µM 0% | [13]; at 1.2 µM -1% | [13]; at 3.7 µM 2% | [13]; at 11.0 µM 4% | [13]; at 33.0 µM 7% | [13]; at 100.0 µM 31% | [14]; [17] 35% | [14]; at 50.0 µM 69.2% | [15]; at 1.2 µM 0% | [15]; at 3.7 µM 3% | [15]; at 11.0 µM 4% | [15]; at 33.0 µM 6% | [15]; at 100.0 µM 45%
active: [5]; [18] 82% | [5]; at 50.0 µM 72% | [8]; [18] 91% | [11]; [18] 91% | [14]; [18] 80%
